SARS PLP yeast – blocks SARS-CoV papain-like protease in a yeast assay; Potency, µM (titrated, usually from 32.9 µM), for the others: top-dose activity, positive = growth rescue, hits mostly activators; S. cerevisiae expressing SARS-CoV PLpro, growth rescue; actives 0.19% (n = 330,000); AID 485353; calls by dose curve; also: 0% is about no effect; nearly all actives have a fitted effect of over 55% in size
Pf growth 96h – P. falciparum growth inhibition at 96 hours. P. falciparum luciferase reporter growth, 96 h. Potency, µM (titrated, usually from 28.7 µM), without a hit: at the top dose activity change, negative = inhibition, usual class: inhibitors. actives 6.9% (n = 320,000). AID 504834; also: % is scaled to controls: 0 for no effect and ±100 for the full control effect
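Infected RBCs, 2% Hct / 0.05% parasitemia final; luciferase-reporter P. falciparum; cpd 96 h, 37 C, 5% CO2; luciferase detection reagent; luminescence.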
Pf growth 48h – P. falciparum growth inhibition at 48 hours (one generation) | P. falciparum luciferase growth in erythrocytes, 48 h | Potency, µM (doses to about 28.7 µM), for inactives: at the highest dose activity change, negative = inhibition, actives largely listed as inhibitors | actives 5.9% (n = 310,000) | AID 504832; also: % is scaled to controls: 0 for no effect and ±100 for the full control effect
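Cell-based growth assay: transgenic P. falciparum expressing firefly luciferase, cultured in red cells within RPMI 1640 containing 0.5% w/v Albumax, 24 mM bicarbonate and gentamycin. A drop in luciferase activity indicates inhibition.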
Sm TGR inh – S. mansoni TGR enzyme inhibition; purified TGR, DTNB reduction, TNB absorbance 405 nm; Potency, µM (titrated, usually from 114 µM), inactives show at the top dose activity change, negative = inhibition, usual class: inhibitors; actives 3% (n = 360,000); AID 485364; also: % is scaled to controls: 0 for no effect and ±100 for the full control effect; nearly all actives have a fitted effect of over 60% in size
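TGR 20 nM + NADPH 100 uM (dispensed conc.), cpd preinc 15 min RT; start with NADPH (500 uM addition) then DTNB (15 mM addition). Kinetic TNB absorbance, 405 nm filter. Four-parameter Hill fit across titration.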
An asterisk follows results filed as active; ? = inconclusive; . = not tested or not shown; [ ] = remark or other dose. A selection: hits, their analogues and other compounds. The true share with any hit is near 12%. Unless noted, calls follow the shape of the dose curve; as a rule, active = well fitted curve in the direction sought with a large enough effect; inconclusive = small, poorly fitted or top-dose-only effect, or another doubt; inactive = no such curve, though single readings can be large; an effect the other way counts as inactive or inconclusive. Potency is read from the fitted curve at half-maximal effect.

SMILES	SARS PLP yeast	Pf growth 96h	Pf growth 48h	Sm TGR inh
COc1ccc(N2C(=O)C(C)(C)C2c2c(O)ccc3ccccc23)cc1 (stereo unspecified)	-11.7%	-1.9%	8.28µM*	-2.2%
CCN1C(=O)[C@H]2[C@@H](c3ccc(-c4ccc5c(c4)OCO5)c(OC)c3)N[C@@](CC(C)C)(C(=O)OC)[C@H]2C1=O	-2.4%	13.1µM*	6.57µM*	50.1µM*
Cc1cc2oc(=O)cc(C)c2cc1NC(=O)CCl	17.5%	4.65µM*	?	12.6µM*
COc1cc(SC#N)ccc1N=Cc1c(C)[nH]n(-c2ccc(C)c(C)c2)c1=O	-78.3%	-28.2%	5.22µM*	5.7%
O=C(N/N=C/c1c(O)ccc2ccccc12)c1cccc(C(F)(F)F)c1	3.98µM*	2.62µM*	3.7µM*	5.2%
Cc1cc(C)n(-c2ccc(C(=O)N3CCN(S(=O)(=O)c4ccc(Cl)cc4)CC3)cc2)n1	-1.1%	2.62µM*	10.4µM*	-7.2%
COc1cccc(C2c3c(oc4ccc(Cl)cc4c3=O)C(=O)N2c2cc(C)on2)c1OC (stereo unspecified)	?	8.28µM*	8.6%	-3.0%
O=C(NC1CC(=O)N(c2cccc(F)c2)C1)C1CC1 (stereo unspecified)	.	.	.	1.5%
Cc1ccc(CCNS(=O)(=O)c2ccc3c(c2)NC(=O)CCS3)cc1	-2.7%	13.1µM*	8.2%	-12.6%
Cc1cc(C)cc(Oc2c(C(F)(F)F)oc3c(CN4CCCC(C)C4)c(O)ccc3c2=O)c1 (stereo unspecified)	.	.	.	1.9%
O=C(Nc1ccc(-n2ccc(C(F)(F)F)n2)cc1)Nc1cccc(Cl)c1	-5.3%	?	?	32.7%
COc1ccc(-c2[nH]ncc2CNC(C)Cc2ccsc2)c(F)c1 (stereo unspecified)	0.3%	4.65µM*	-20.9%	2.7%
Clc1cccc(Nc2c3c(nc4ncnn24)CCC3)c1	-3.1%	-28.8%	9.28µM*	-19.6%
Cn1cc(-c2cc3n(n2)CCC(=O)N3CCCC(=O)NCc2ccccc2Cl)c2ccccc21	.	.	.	0.1%
COc1ccc(CNCC(O)COc2ccc(C(C)(C)c3ccccc3)cc2)cc1 (stereo unspecified)	-0.9%	?	9.28µM*	-4.6%
COc1cc(NC(=O)c2nnn(Cc3ccc(F)cc3)c2N)cc(OC)c1	.	.	.	-3.1%
CCc1ccccc1OCC(=O)Nc1nc(-c2cccnc2)cs1	?	4.15µM*	4.15µM*	-7.3%
CCOC(=O)c1c(-c2ccccc2)oc2ccc(OCC(O)CNCCN(C)C)cc12 (stereo unspecified)	-3.5%	?	2.08µM*	-1.8%
CCOc1ccc(OCC)c(S(=O)(=O)NC2CC(C)(C)NC(C)(C)C2)c1	1.3%	0.4%	-3.7%	4.6%
C=CC[C@]12CCc3ccccc3C1N(c1ccc(C(=O)OCC)cc1)C2=O (stereo partly specified)	0.3%	?	13.1µM*	36.9%
CCOc1cc(C2NCc3ccccc3-n3cccc32)ccc1O (stereo unspecified)	4.5%	-25.6%	2.62µM*	4.9%
COc1cccc(C(=O)Nc2ccc(-c3nnc(-c4ccco4)o3)cc2)c1	1.6%	?	4.65µM*	-0.6%
CCc1ccc(-c2cc(C)no2)cc1S(=O)(=O)Nc1ccc(C)cn1	-4.0%	13.1µM*	-0.1%	-11.8%
NC(=O)C1CCN(C2=C(NS(=O)(=O)c3ccc(Br)cc3)C(=O)c3ccccc3C2=O)CC1	0.2%	?	?	?
CC(C)(C)NC(=O)CCN(/N=C/c1ccccc1)C1=NS(=O)(=O)c2ccccc21	-2.3%	?	?	5.0%
SMILES	SARS PLP yeast	Pf growth 96h	Pf growth 48h	Sm TGR inh
O=[N+]([O-])c1cc(CN(CCO)CCO)ccc1O	0.6%	46.7%	66.7%	?
C=C(C(=O)c1ccccc1)C(c1ccccc1)C(C)C(=O)c1ccccc1 (stereo unspecified)	-3.0%	11.7µM*	?	7.1%
O=C1C2=C(Nc3ccccc3SC2c2ccco2)c2ccccc21 (stereo unspecified)	-13.7%	6.0%	0.329µM*	1.4%
C=C(C)COc1ccc2c(C)c(CCC(=O)NC3CC3)c(=O)oc2c1	-4.8%	10.4µM*	10.4µM*	-10.8%
CCN1CCN(C(=S)NC(C)c2ccccc2)CC1 (stereo unspecified)	1.6%	3.7µM*	6.9%	-6.7%
CCOC(=O)C(Oc1ccc2c(-c3ccc(OC)cc3)cc(=O)oc2c1C)c1ccccc1 (stereo unspecified)	4.4%	13.9%	?	-26.0%
Cc1nc(-c2ccc(Cl)cc2)oc1COC(C)(C)C(=O)O	.	?	3.1%	.
CC(=O)Nc1ccc(C2=NN(c3ccccc3)C(c3ccccc3)C2)cc1 (stereo unspecified)	-5.2%	11.7µM*	9.28µM*	-33.1%
CC1C(=O)N(c2ccc(S(=O)(=O)N(C)C)cc2)C1(/C=C/c1ccccc1)C(=O)NC1CCCC1 (stereo unspecified)	-7.6%	51.4%	9.28µM*	-4.1%
CCN(c1cccc(C)c1)S(=O)(=O)c1ccc2c(c1)NC(=O)CCS2	-2.1%	?	?	-13.7%
COc1ccc2ccccc2c1/C=N/NC(=O)c1cccc(Br)c1	-23.7%	54.3%	6.3%	2.8%
COc1ccc(S(=O)(=O)NCC(c2ccc(N(C)C)cc2)N2CCCC2)cc1F (stereo unspecified)	.	.	.	0.3%
Cc1ccc(CN(Cc2ccco2)c2cnc(S(C)(=O)=O)nc2C(=O)Nc2ccc(Br)cc2)o1	.	.	.	-0.7%
CC(C(=O)OCC(=O)c1ccc([N+](=O)[O-])cc1)N1C(=O)C2C3CCC(C3)C2C1=O (stereo unspecified)	-0.2%	10.4µM*	52.7%	-8.0%
Cc1cccc(N2CCN(C(=O)CCCn3c(=S)[nH]c4cc5c(cc4c3=O)OCO5)CC2)c1C	11.2%	-8.0%	?	-2.1%
O=C(/C=C/c1c(F)cccc1Cl)Nc1ccc(S(=O)(=O)Nc2ncccn2)cc1	-6.1%	13.1µM*	-5.2%	-23.5%
CCCCn1c(=O)c(C(=O)Nc2ccccc2N)c(O)c2ccccc21	-1.9%	?	-12.4%	-7.9%
O=C(Nc1nc(-c2cccnc2)cs1)c1ccc([N+](=O)[O-])cc1	0.3%	11.7µM*	4.65µM*	8.3%
O=C(O)CCCC(=O)Nc1ccc(-n2ccc(C(F)(F)F)n2)cc1	-1.8%	15.6%	3.8%	20.4%
O=C(NCc1nc2ccccc2[nH]1)C1=C[C@@H](c2ccc(Br)cc2)C[C@@H](OCCCCO)O1	-1.7%	?	?	-3.8%
CCc1nc(SCC(=O)NC2CC2)c2c(C)c(C)sc2n1	-1.6%	4.65µM*	-4.8%	7.2%
Cc1ccc(C(=O)/C=C/NNC(=O)c2ccccc2O)cc1	-8.3%	-20.5%	15.6%	3.1%
N#Cc1ccc(C(=O)NCC(c2ccco2)N2CCCC2)cc1 (stereo unspecified)	-12.3%	?	-25.1%	-26.7%
O=C(O)c1ccc(-n2c(/C=C\c3ccc(O)cc3)nc3ccccc3c2=O)cc1	.	.	.	-8.3%
CCC1CCCCN1C(=O)c1ccc(OC2CCN(Cc3ccccn3)CC2)cc1 (stereo unspecified)	-0.6%	-12.6%	-24.0%	1.3%
